The record followed here is PubChem BioAssay (Tox21).

Inconclusive results are not listed. Values without a mark were called inactive. Calls of active or inactive are those of the source. Unless noted, calls follow the shape of the dose curve; as a rule, active = well fitted curve in the direction sought with a large enough effect in the repeat runs; inconclusive = weak or mixed curves; inactive = no such curve, though single readings can be large; an effect the other way counts as inactive or inconclusive.

Assay [1] in a line: qHTS assay to identify small molecule antagonists of the estrogen related receptor (ERR) signaling pathway from Tox21 library - cell viability counter screen (AID 1224834). Also: nearly all actives have a fitted effect of over 30% in size. Also: potency is read from the fitted curve at half-maximal effect. The gist of the method:
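CellTiter-Fluor fluorescence measured; ERR cells; 17.5 h compound incubation at 37 C; 30 min reagent step.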
(In general: Quantitative high-throughput screening tests each substance at several concentrations.)

For assay [2], the target named is Luciferin 4-monooxygenase (Photinus pyralis) (UniProt P08659). Description: qHTS assay to identify small molecule inhibitors of firefly luciferase (AID 1224835). Also: nearly all actives have a fitted effect of over 25% in size. Also: potency is read from the fitted curve at half-maximal effect. As to activity change, negative = inhibition: series mostly up to about 120 µM. In outline: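 Quantitative HTS format; KM concentrations of both substrates. Purified P. pyralis FLuc activity quantified from luminescence images.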
Luciferin 4-monooxygenase (Photinus pyralis), sequence (P08659 whole entry, looked up): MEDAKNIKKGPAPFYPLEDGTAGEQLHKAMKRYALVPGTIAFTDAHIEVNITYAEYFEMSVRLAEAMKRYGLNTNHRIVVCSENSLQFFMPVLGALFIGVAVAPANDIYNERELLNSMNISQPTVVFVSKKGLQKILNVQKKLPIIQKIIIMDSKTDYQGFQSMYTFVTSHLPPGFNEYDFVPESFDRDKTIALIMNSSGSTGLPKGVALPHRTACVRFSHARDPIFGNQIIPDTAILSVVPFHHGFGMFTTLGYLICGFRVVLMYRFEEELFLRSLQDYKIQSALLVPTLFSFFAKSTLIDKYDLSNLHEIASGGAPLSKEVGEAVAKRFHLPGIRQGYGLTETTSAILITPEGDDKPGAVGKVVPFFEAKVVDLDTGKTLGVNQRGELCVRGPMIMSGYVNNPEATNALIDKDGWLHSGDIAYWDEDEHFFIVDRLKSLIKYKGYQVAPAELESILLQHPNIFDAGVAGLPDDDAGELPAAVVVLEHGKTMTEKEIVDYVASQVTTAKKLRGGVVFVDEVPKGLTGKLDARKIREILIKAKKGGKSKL
The nature of assay [3]: qHTS assay to identify small molecule agonists of the constitutive androstane receptor (CAR) signaling pathway - cell viability counter screen (AID 1224836). Also: series mostly up to about 92 µM; nearly all actives have a fitted effect of over 45% in size. The gist of the method:
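23 h treatment, 37 C, 5% CO2. Cell line: HepG2 stably expressing hCAR with a CYP2B6-2.2kb construct. Co-treatment: PK11195, 0.75 uM final. Read-out: CellTiter-Fluor fluorescence intensity.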

Assay [4] is described as follows: qHTS assay to identify small molecule antagonists of the constitutive androstane receptor (CAR) signaling pathway - cell viability counter screen (AID 1224837). Also: series mostly up to about 92 µM; nearly all actives have a fitted effect of over 45% in size. In outline:
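Using CellTiter-Fluor, viability is scored in HepG2 cells stably carrying hCAR and a 2.2kb CYP2B6 reporter after 23 hr compound exposure across 15 concentrations, with CITCO present at 50 nM.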

Assay [5] addresses Nuclear receptor subfamily 1 group I member 3 (Homo sapiens) (UniProt Q14994). Description: qHTS assay to identify small molecule antagonists of the constitutive androstane receptor (CAR) signaling pathway (AID 1224838).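 Also: HepG2 cells stably expressing hCAR with CYP2B6 luciferase reporter stimulated by CITCO; nearly all actives have a fitted effect of over 40% in size.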 The gist of the method: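 Reporter luminescence was quantified after 24 h exposure of hCAR/CYP2B6-2.2kb double-stable HepG2 cells to compounds at 15 concentrations in the presence of 50 nM CITCO final.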

Assay [6] shares this target. Description: qHTS assay to identify small molecule agonists of the constitutive androstane receptor (CAR) signaling pathway (AID 1224839). Also: nearly all actives have a fitted effect of over 15% in size. Also: potency is read from the fitted curve at half-maximal effect.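 As to activation: HepG2 cells stably carrying human CAR and a CYP2B6 luciferase reporter; series mostly up to about 92 µM.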 In outline:
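Compounds tested at 15 concentrations on HepG2 cells stably harbouring hCAR and CYP2B6-2.2kb reporter constructs, co-treated with PK11195 (0.75 uM final), 24 h at 37 C; luminescent reporter signal quantified.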

A short description of assay [7]: qHTS assay to identify small molecule antagonists of the estrogen related receptor signaling pathway with the pleiotropic PPARgamma coactivator (PGC) from Tox21 10K library - cell viability counter screen (AID 1224840; active = well fitted cell-killing curve with a large enough effect in the repeat runs, not every such curve was filed as active; also: nearly all actives have a fitted effect of over 40% in size). The gist of the method:
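Here the PGC/ERR cells serve as a cytotoxicity control: they are exposed to compounds for 17.5 hours at 37 C, and live-cell signal is quantified using CellTiter-Fluor fluorescence.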

Assay [8] addresses Thyrotropin receptor (Homo sapiens) (UniProt P16473). Nature of the assay: qHTS assay to identify small molecule agonists of the thyroid stimulating hormone receptor (TSHR) signaling pathway (AID 1224843; calls by dose curve; also: nearly all actives have a fitted effect of over 45% in size; also: potency is read from the fitted curve at half-maximal effect). In outline: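 TSHR-expressing HEK293 cells (800 per well) were exposed to compounds for 30 min at room temperature. cAMP was then detected by HTRF competition with cAMP-d2 and anti-cAMP cryptate, read after 1 h at room temperature. Fifteen concentrations, triplicate.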

The nature of assay [9]: qHTS assay to identify small molecule antagonists of the estrogen related receptor signaling pathway with the pleiotropic PPARgamma coactivator (PGC) from Tox21 10K library (AID 1224841; call rule not given here; also: actives are mostly falling curves and most rising ones were filed inactive; nearly all actives have a fitted effect of over 50% in size; also: potency is read from the fitted curve at half-maximal effect; as to activity, negative = inhibition: series mostly up to about 92 µM). The gist of the method: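 Each well held 2,000 PGC/ERR cells, pre-incubated six hours (37 C, 5% CO2). Test substances in DMSO were added by pin tool and left for 18 h at 37 C before luciferase detection by One-Glo.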

The nature of assay [10]: qHTS assay to identify small molecule agonists of the estrogen related receptor signaling pathway with the pleiotropic PPARgamma coactivator (PGC) from Tox21 10K library (AID 1224842). Also: nearly all actives have a fitted effect of over 15% in size. Also: potency is read from the fitted curve at half-maximal effect. The gist of the method: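 PGC/ERR reporter cells (NTP line) were seeded 2,000 per well, rested 6 h at 37 C/5% CO2, then pin-dosed with compounds in DMSO for 18 h at 37 C; luciferase read by One-Glo luminescence after 30 min at room temperature.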
% is scaled to controls: 0 for no effect and ±100 for the full control effect.

Nuclear receptor subfamily 1 group I member 3 (Homo sapiens), sequence (Q14994 whole entry, looked up): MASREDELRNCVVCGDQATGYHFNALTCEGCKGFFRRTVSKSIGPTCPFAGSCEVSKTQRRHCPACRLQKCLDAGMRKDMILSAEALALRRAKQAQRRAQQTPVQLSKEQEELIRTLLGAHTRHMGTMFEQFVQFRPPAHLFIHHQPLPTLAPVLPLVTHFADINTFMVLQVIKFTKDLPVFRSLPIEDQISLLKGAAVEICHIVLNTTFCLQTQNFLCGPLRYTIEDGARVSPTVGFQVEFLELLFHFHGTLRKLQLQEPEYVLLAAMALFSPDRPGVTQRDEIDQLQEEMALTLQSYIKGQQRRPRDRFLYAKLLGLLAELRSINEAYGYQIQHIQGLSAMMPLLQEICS
Thyrotropin receptor (Homo sapiens), sequence (P16473 whole entry, looked up): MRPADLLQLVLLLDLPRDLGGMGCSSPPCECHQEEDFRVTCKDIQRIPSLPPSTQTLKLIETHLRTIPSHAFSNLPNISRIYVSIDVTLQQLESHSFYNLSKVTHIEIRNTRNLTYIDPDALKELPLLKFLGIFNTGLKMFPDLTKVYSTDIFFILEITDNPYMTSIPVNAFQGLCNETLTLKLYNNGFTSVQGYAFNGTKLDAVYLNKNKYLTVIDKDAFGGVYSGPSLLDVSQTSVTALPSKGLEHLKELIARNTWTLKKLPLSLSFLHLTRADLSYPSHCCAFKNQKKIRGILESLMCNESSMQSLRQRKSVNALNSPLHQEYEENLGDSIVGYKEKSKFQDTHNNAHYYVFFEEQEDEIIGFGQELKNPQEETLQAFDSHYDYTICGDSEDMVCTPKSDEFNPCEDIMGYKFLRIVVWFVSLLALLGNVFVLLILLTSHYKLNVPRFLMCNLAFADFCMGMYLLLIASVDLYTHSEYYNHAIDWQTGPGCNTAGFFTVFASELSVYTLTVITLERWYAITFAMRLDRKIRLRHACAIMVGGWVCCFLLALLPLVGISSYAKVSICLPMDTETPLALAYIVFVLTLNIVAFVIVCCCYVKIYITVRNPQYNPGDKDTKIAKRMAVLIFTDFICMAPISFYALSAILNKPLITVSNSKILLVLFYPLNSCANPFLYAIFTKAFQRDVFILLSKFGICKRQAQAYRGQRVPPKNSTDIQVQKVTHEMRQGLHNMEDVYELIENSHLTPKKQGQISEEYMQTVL

With `CCOC(=O)C(F)(F)F`, the Potency result in assay [1], in assay [2], in assay [3], in assay [4], in assay [5] and in [6] was “inactive” each time. The Potency result in assay [7] and in [8] was “inactive” each time.
Turning to `Nc1cc(C(=O)O)c(O)c(S(=O)(=O)O)c1`, the Potency result in assay [1], in [2], in assay [3], in assay [4], in [5] and in [6] was “inactive” each time. Moreover, the Potency result in [7] and in [8] was “inactive” in each case.
In the case of `O=C(OCCc1ccccc1)c1ccccc1`, the Potency entry in [1], in assay [3], in assay [4], in assay [5], in assay [6] and in [7] was “inactive” each time. In addition, the Potency entry in [8] is “inactive”. Also, the Potency in assay [2] was 1 µM (active).
Consider `O=CC1CC=CCC1` (stereo unspecified), for which the Potency result in [1], in [2], in assay [3], in assay [4], in assay [5] and in assay [6] was “inactive” each time. Also, the Potency entry in [7] and in assay [8] was “inactive” throughout.
For `CCOc1ccc(O)cc1`, the Potency entry in [1], in assay [2], in assay [3], in [4], in [5] and in assay [6] was “inactive” in each case. The Potency entry in assay [7] and in assay [8] was “inactive” throughout.
Turning to `O=C(NCCO[N+](=O)[O-])c1cccnc1`, the Potency entry in assay [1], in [2], in assay [3], in assay [4], in assay [5] and in assay [6] was “inactive” in each case. For the same molecule, the Potency result in assay [7] and in [8] was “inactive” in each case.
On to `CCCCC(=O)OCC(=O)[C@H]1[C@H](C)C[C@H]2[C@@H]3C[C@H](F)C4=CC(=O)C=C[C@]4(C)[C@@]3(F)[C@@H](O)C[C@@]21C`, for which the Potency result in [1], in assay [2], in assay [3], in assay [4], in assay [5] and in assay [6] was “inactive” throughout. The Potency entry in assay [7] and in [8] was “inactive” throughout.
`COS(=O)(=O)C(F)(F)F`: the Potency entry in [1], in assay [2], in assay [3], in [4], in assay [5] and in [6] was “inactive” in each case. Also, the Potency entry in assay [7] and in [8] was “inactive” in each case.
For `O=C1C(O)=C(O)C(=O)C(O)=C1O`, the Potency result in [1], in [2], in assay [3], in assay [4], in assay [5] and in assay [6] was “inactive” each time. Further, the Potency result in [7] and in [8] was “inactive” in each case.
As for `CCO[Si](CCCCl)(OCC)OCC`, the Potency entry in assay [1], in [2], in assay [3], in assay [4], in assay [5] and in [6] was “inactive” each time. For the same molecule, the Potency result in assay [7] and in assay [8] was “inactive” in each case.
In the case of `NCc1ccccc1Sc1ccccc1CO`, the Potency entry in assay [1], in assay [2], in assay [3], in [4], in assay [5] and in assay [6] was “inactive” throughout. The Potency result in [7] and in [8] was “inactive” in each case.
With `O=C(c1ccc(F)cc1)C1CCN(CCn2c(=S)[nH]c3ccccc3c2=O)CC1`, the Potency is 29.8 µM (active) in assay [1] and 26.6 µM (active) in assay [9]. For the same molecule, the Potency entry in [2], in [3], in assay [4], in assay [5], in [6] and in assay [8] was “inactive” each time.
Consider `COc1ccc(-c2nc3ccc(C4=NNC(=O)CC4C)cc3[nH]2)cc1` (stereo unspecified), for which the Potency in assay [1] was 13.3 µM (active); in assay [2], 8.71 µM (active); in assay [6] it was 3.76 µM (active); in [10] it was 8.41 µM (active); in assay [8], 9.44 µM (active). Also, the Potency entry in assay [3], in assay [4], in assay [5] and in [9] was “inactive” in each case.
With `CCCC(=O)Nc1ccc(O)c(C(C)=O)c1`, the Potency result in assay [1], in assay [2], in assay [3], in assay [4], in assay [5] and in [6] was “inactive” each time. Moreover, the Potency result in [7] and in [8] was “inactive” throughout.
On to `CCCCc1ncc(/C=C(\Cc2cccs2)C(=O)O)n1Cc1ccc(C(=O)O)cc1`, for which the Potency result in [1], in assay [2], in [3], in assay [4], in assay [5] and in assay [6] was “inactive” throughout. Besides, the Potency entry in assay [7] and in assay [8] was “inactive” in each case.
Regarding `O=C(O)C1(C(=O)Nc2ccc(Cl)cc2Cl)CC1`, the Potency entry in assay [1], in [3], in [4], in assay [5], in assay [7] and in assay [8] was “inactive” each time. Moreover, the values for the Potency in assay [2] and in assay [6] were 6.33 µM (active) and 13.7 µM (active), respectively.
`CC(CC=O)c1ccccc1` (stereo unspecified): the Potency entry in [1], in assay [2], in assay [3], in assay [4], in assay [5] and in assay [6] was “inactive” throughout. For the same molecule, the Potency entry in assay [7] and in [8] was “inactive” in each case.
For the molecule `O=C1c2ccccc2S(=O)(=O)N1CCCCN1CCN(c2ncccn2)CC1`, the Potency result in assay [1], in [2], in assay [3], in assay [4], in assay [5] and in assay [6] was “inactive” in each case. Moreover, the Potency result in assay [7] and in [8] was “inactive” in each case.
For `COC(=O)c1ccc(I)cc1S(=O)(=O)NC(=O)Nc1nc(C)nc(OC)n1`, the Potency result in [1], in assay [2], in assay [3], in assay [4], in [5] and in assay [6] was “inactive” each time. The Potency result in assay [7] and in assay [8] was “inactive” each time.
Turning to `O=C(O)CNCC(=O)O`, the viability change, negative = cytotoxic is 2.9% [at 8.39 µM] in assay [1], 4.87% [at 8.39 µM] in assay [3] and 0.614% [at 8.39 µM] in [7]. In addition, the activity change, negative = inhibition in [2] is 2.59% [at 10.5 µM]. In addition, the activity change, negative = cytotoxicity in assay [4] was 2.11% [at 8.39 µM]. The activity, negative = inhibition in assay [5] was 15.5% [at 8.39 µM]. The activation in assay [6] is -0.889% [at 8.39 µM]; in [8], 4.36% [at 8.39 µM].
For `CC1CCC(=O)C1=O` (stereo unspecified), the Potency entry in assay [1], in assay [2], in assay [3], in [4], in [5] and in assay [6] was “inactive” throughout. The Potency entry in assay [7] and in assay [8] was “inactive” each time.
Consider `OC(C#CCN1CCCC1)(c1ccccc1)c1ccccc1`, for which the Potency entry in [1], in assay [2], in assay [3], in [4], in assay [7] and in [10] was “inactive” in each case. Moreover, the Potency entry in assay [8] is “inactive”.
Turning to `c1ccc(-c2ccccn2)nc1`, the Potency result in assay [1], in assay [2], in assay [3], in assay [4], in assay [7] and in assay [8] was “inactive” throughout.
On to `C=C1C(=C/C=C2\CCC[C@]3(C)[C@@H]([C@H](C)/C=C/[C@@H](O)C4CC4)CC[C@@H]23)C[C@@H](O)C[C@@H]1O`, for which, in [1], the Potency was 29.8 µM (active). In addition, the Potency entry in assay [2], in assay [3], in assay [4], in [5] and in assay [10] was “inactive” each time.
Consider `CCC(C)c1cc(C(C)(C)C)c(O)c(C(C)(C)C)c1` (stereo unspecified), for which the Potency entry in assay [1], in assay [2], in assay [3], in assay [4], in [7] and in [8] was “inactive” each time.
Regarding `C[C@@H]1C[C@H]2O[C@@]3(O[C@@H]2C(C)(C)O)[C@H](O)[C@@]2(C)[C@@H]4CC[C@H]5C(C)(C)[C@@H](O[C@@H]6OC[C@@H](O)[C@H](O)[C@H]6O)CC[C@@]56C[C@@]46CC[C@]2(C)[C@@H]13`, the Potency entry in assay [1], in assay [2], in [3], in [4], in assay [5] and in assay [7] was “inactive” in each case. For the same molecule, the Potency entry in assay [8] was “inactive”.
